# According to PubChem BioAssay (NCI):
# This is part of a sample that, as a whole, favours compounds with a hit. Of some 83,000 tested, about 20% had one in any assay.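 The endpoint reported here, percent growth, reads 100 for growth as untreated, 0 for no net growth and -100 for all cells dead.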 A number with no mark means an inactive call. Active and inactive are the calls of the source. Rule for the calls: active = growth percent below 10; inactive = the rest.
# Assays:
# Assay in all cases: NCI-60 one-dose screen, 48 h (100 = growth as untreated, 0 = no growth, -100 = all killed)
# Conditions in all cases: 10 µM unless noted
# HT29 colon = system: HT29 colon
# SNB-75 CNS = system: SNB-75 CNS
# SNB-19 CNS = system: SNB-19 CNS
# U251 CNS = system: U251 CNS
# SK-MEL-5 melanoma = system: SK-MEL-5 melanoma
# UACC-62 melanoma = system: UACC-62 melanoma
# LOX IMVI melanoma = system: LOX IMVI melanoma
# SK-MEL-28 melanoma = system: SK-MEL-28 melanoma
# SK-MEL-2 melanoma = system: SK-MEL-2 melanoma
# EKVX NSCLC = system: EKVX NSCLC
# SN12C renal = system: SN12C renal
# UO-31 renal = system: UO-31 renal
# TK-10 renal = system: TK-10 renal
# ACHN renal = system: ACHN renal
# CAKI-1 renal = system: CAKI-1 renal
# A498 renal = system: A498 renal
# CCRF-CEM leukemia = system: CCRF-CEM leukemia
# MOLT-4 leukemia = system: MOLT-4 leukemia
# SR leukemia = system: SR leukemia
# PC-3 prostate = system: PC-3 prostate
SMILES,growth (HT29 colon),growth (SNB-75 CNS),growth (SNB-19 CNS),growth (U251 CNS),growth (SK-MEL-5 melanoma),growth (UACC-62 melanoma),growth (LOX IMVI melanoma),growth (SK-MEL-28 melanoma),growth (SK-MEL-2 melanoma),growth (EKVX NSCLC),growth (SN12C renal),growth (UO-31 renal),growth (TK-10 renal),growth (ACHN renal),growth (CAKI-1 renal),growth (A498 renal),growth (CCRF-CEM leukemia),growth (MOLT-4 leukemia),growth (SR leukemia),growth (PC-3 prostate)
CC(=O)Oc1c(C)c(OC(C)=O)c2c(c1C(C)=O)OC1CC(=O)C(C(C)=O)=C(O)C21C (stereo unspecified),100%,94.7%,95.4%,91.6%,95.4%,95.9%,86.7%,119%,107%,96.9%,95.5%,89%,109%,97%,99.3%,136%,102%,64%,,
Cc1cc(NC(=O)Nc2cc(Cl)ccc2C)no1,106%,76.8%,110%,108%,102%,91.1%,99.3%,142%,116%,87%,109%,96.2%,231%,103%,96.1%,133%,109%,97.5%,59.4%,
O=c1ccn(C2OC(CO)C(O)C2F)c(=O)[nH]1 (stereo unspecified),104%,93%,101%,113%,107%,92.4%,106%,116%,119%,102%,102%,101%,124%,107%,107%,110%,119%,168%,111%,
COc1cc2c(c(OC)c1OC)CCc1cnoc1-2,99.4%,71.7%,97%,98.7%,100%,98.9%,92.1%,123%,119%,112%,106%,94.5%,111%,95.1%,105%,100%,111%,127%,166%,
O=C1NCN(CCO)CN1,99.8%,100%,100%,109%,106%,92.8%,103%,110%,108%,98.9%,96.5%,97.2%,107%,104%,92.8%,106%,99.7%,121%,122%,
CCOc1nc(-c2ccccc2)cc2c(O)c(C(=O)n3nc(C)cc3C)[nH]c(=O)c12,104%,94.4%,102%,99.5%,,110%,,109%,,,101%,96%,108%,100%,119%,101%,96.5%,99%,96.2%,101%
O=C(Nc1ccc(Nc2ccncc2)cc1)c1ccc(Nc2ccnc3ccc([N+](=O)[O-])cc23)cc1[N+](=O)[O-],103%,85.8%,29.6%,-46.1% (active),103%,91.1%,21.1%,54.6%,82.2%,50%,68%,52.8%,102%,65.9%,89.3%,120%,98.8%,109%,,
CCOc1nc(-c2ccccc2)cc2c(O)c(-c3nnco3)[nH]c(=O)c12,69%,55.2%,72.1%,32.7%,,56.9%,,76.1%,,,47.2%,29.1%,31.8%,52.3%,34.6%,45.3%,15.7%,30%,21.3%,43.4%
CCN1C(=O)c2ccc3c4c(ccc(c24)C1=O)C(=O)N(CCCNCc1ccccc1OC)C3=O,-48.8% (active),-71.5% (active),-64.1% (active),-86.3% (active),,-88.3% (active),,3.31% (active),,,-91.6% (active),-42.5% (active),-28.3% (active),-67.1% (active),-11.4% (active),-80.7% (active),-42.3% (active),,-42% (active),0.702% (active)
O=C(Nc1cccc([N+](=O)[O-])c1)c1cccc(C(=O)Nc2cccc([N+](=O)[O-])c2)c1,88.5%,-40.4% (active),60.3%,31.8%,94%,75.1%,67.6%,77.2%,63.7%,84.3%,45.7%,56.7%,65.5%,64.7%,85.3%,92.5%,116%,99.3%,83.9%,
CN(CC(=O)Nc1nc2ccccc2[nH]1)S(=O)(=O)c1ccc(Cl)cc1,64.7%,101%,92.4%,78.9%,84.1%,66.9%,64.7%,121%,53.7%,95.4%,93.9%,28.8%,118%,83.5%,89.8%,91.7%,44.6%,58.5%,89.9%,
O=C1CC(C(F)(F)F)=NN1C(=O)c1nn(-c2ccc(Cl)cc2)cc1O,110%,74.6%,87.7%,64.9%,88.4%,96.4%,62.6%,115%,96.9%,79.5%,80.3%,67.3%,122%,79.3%,52.8%,77.8%,53.1%,80.4%,-0.46% (active),
N#Cc1ccc(NC(=O)Nc2ccc(Oc3ccc(NC(=O)Nc4ccc(C#N)cc4)cc3)cc2)cc1,37.4%,70.1%,30.7%,27.7%,31.2%,11.2%,35.4%,51%,-19.6% (active),34.1%,39%,-25.7% (active),37.9%,23.1%,33%,41.1%,-13.7% (active),-58% (active),3.43% (active),
Cc1ccc([N+](=O)[O-])cc1NC(=O)Nc1cccc(F)c1,79.8%,90.2%,64.1%,64.3%,60.5%,71.8%,82.4%,108%,86%,48.6%,88.9%,67.7%,69.1%,67.7%,53.4%,78.3%,54.4%,62%,62.6%,
O=C(Oc1ccc[nH]c1=O)c1cccc(Cl)c1,97.4%,53.2%,85.8%,92.7%,99.8%,95.3%,90.8%,127%,108%,104%,108%,96.2%,107%,96%,101%,127%,123%,115%,99.2%,
CCCCSc1cc(C)nc(N)n1,103%,81%,99.4%,93.8%,101%,93.9%,92%,113%,93.4%,97.2%,92.1%,45.5%,93.8%,96.9%,97.6%,92.8%,91.7%,102%,98%,
C[n+]1c2ccccc2c(Nc2ccc(N3CCCCC3)cc2)c2[nH]c3ccccc3c21,-85% (active),-94% (active),-89.8% (active),-98% (active),-98.3% (active),-97.8% (active),-86.2% (active),-98.9% (active),-97.9% (active),-56.1% (active),-82.7% (active),-97.5% (active),-79.4% (active),-96.2% (active),-96.8% (active),-88.3% (active),-49.3% (active),-63.4% (active),-70.1% (active),
